Assay results taken from PubChem BioAssay (EPA / NIEHS).
Calls of active or inactive are those of the source. How the source made its calls: active means hit-call score of the fitted dose curve at least 0.9, where 1 is the maximum; inactive means score below 0.9.

experiment: ATG_PBREM_CIS: Attagene CIS-FACTORIAL HepG2 Assay for human Phenobarbital-responsive Enhancer Module (PBREM) (AID 2282955); settings: HepG2 PBREM cis-reporter, Attagene multiplexed transcription; actives raise or lower the signal
Protocol: ATG_CIS is a cell-based, multiplexed-readout assay that uses HepG2, a human liver cell line, with measurements taken at 24 hours after chemical dosing in a 24-well plate.ATG_PBREM_CIS is one of 52 assay component(s) measured or calculated from the ATG_CIS assay. It is designed to make measurements of mRNA induction, a form of inducible reporter, as detected with fluorescence intensity signals by Reverse transcription polymerase chain reaction (RT-PCR) and Capillary electrophoresis technology.Data from the assay component ATG_PBREM_CIS was analyzed into 1 assay endpoint. This assay endpoint, ATG_PBREM_CIS, was analyzed with bidirectional fitting relative to DMSO as the negative control and baseline of activity. Using a type of inducible reporter, measures of mRNA for gain or loss-of-signal activity can be used to understand the reporter gene at the transcription factor-level as they relate to the gene NR1I3. Furthermore, this assay endpoint can be referred to as a primary readout, because this assay has produced multiple assay endpoints where this one serves a reporter gene function. To generalize the intended target to other relatable targets, this assay endpoint is annotated to the nuclear receptor intended target family, where the subfamily is non-steroidal.
Human liver HepG2 cells are transiently transfected with multiple reporter transcription units (MRTUs) in 6-well plates using FuGene 6 reagent (Roche; 3 ml FuGene/1 mg DNA). The MRTU constructs are regulated by a cis-regulating element (promoter). […] A major difference between the CIS and TRANS system is that in CIS activities of endogenous TFs are measured, whereas the TRANS assay evaluates changes in activities of exogenous, chimeric NR-Gal4 proteins. […] At the end of 24 hour incubation, total RNA was isolated using TriZol reagent (Invitrogen). The isolated RNA is then reverse-transcribed using oligo(dT) primer and Mo-MLV reverse transcriptase (Invitrogen) with DNAse I (Ambion) treatment for 30 min. The one-tenth of the produced cDNA was amplified by PCR using Taq DNA polymerase (Invitrogen) and two reporter sequence-specific primers. The PCR products were fluorescently labeled by primer extension with 6-arboxyfluorescein (6-FAM) 5'-labeled reporter sequence-specific primer (2 min at 95 C, 20 s at 68 C and 10 min at 72 C) and these products were digested with 5U of HpaI (New England Biolabs) for 2h at 37 C. The fragments were purified using Qiaquick PCR columns (Qiagen), analyzed on an ABI 3130xL genetic analyzer (Applied Biosystems) with peak positions identified by using a set of X-rhodamine (ROX)-labeled MapMarker1000 molecular weight standards (BioVentures). The raw capillary electrophoresis data was processed using Attagraph software (Attagene).

| SMILES | outcome | AC50 |
| --- | --- | --- |
| FC(F)(F)C(F)(F)C(F)(F)C(F)(F)C(F)(F)C(F)(F)C(F)(F)I | inactive |  |
| O=P(O)(O)OCCC(F)(F)C(F)(F)C(F)(F)C(F)(F)C(F)(F)C(F)(F)F | inactive |  |
| CCCCCCC(C)OC(=O)CCCCC(=O)OC(C)CCCCCC (stereo not given) | inactive |  |
| CC(Cc1ccc(O)c(O)c1)C(C)Cc1ccc(O)c(O)c1 (stereo not given) |  | 9.19 µM (active) |
| CCCCC(CC)COP(=O)(O)OCC(CC)CCCC (stereo not given) | inactive |  |
| [Co] | inactive |  |
| CC/C=C\CCOC(=O)c1ccccc1 | inactive |  |
| N=C(N)C(F)(F)C(F)(F)C(F)(F)C(F)(F)C(F)(F)C(F)(F)C(F)(F)F | inactive |  |
| CCCCCCCOC(=O)c1ccccc1C(=O)OCCCCCCC | inactive |  |
| CCCCCCCCCCCCCCCC[N+](C)(C)Cc1ccccc1 | inactive |  |
| CC(=O)Nc1ccc(N=Nc2cc(C)ccc2O)cc1 |  | 49.4 µM (active) |
| C=CC(F)(F)C(F)(F)C(F)(F)C(F)(F)C(F)(F)C(F)(F)C(F)(F)C(F)(F)C=C | inactive |  |
| COC(OC(C)=O)c1ccccc1 (stereo not given) | inactive |  |
| CCCCOc1ccc(N)cc1 | inactive |  |
| CCCCCCCCC(F)(F)C(F)(F)C(F)(F)C(F)(F)C(F)(F)C(F)(F)F | inactive |  |
| CC(C)c1ccccc1N | inactive |  |
| O=C(O)C(F)(F)C(F)(F)C(F)(F)C(F)(F)F | inactive |  |
| FC(F)(Br)C(F)(F)C(F)(F)C(F)(F)C(F)(F)C(F)(F)Br | inactive |  |
| FC(F)(F)C(F)(F)C(F)(F)C(F)(F)C(F)(F)C(F)(F)CCS | inactive |  |
| CCCCNc1ccccc1 | inactive |  |

| SMILES | outcome | AC50 |
| --- | --- | --- |
| O=C(O)C(F)(F)C(F)(F)C(F)(F)C(F)(F)C(F)(F)C(F)(F)C(F)(F)C(F)(F)C(F)(F)C(F)(F)C(F)(F)C(F)(F)F | inactive |  |
| CCCCOCCOCCOC(=O)CCCCC(=O)OCCOCCOCCCC | inactive |  |
| CNC(=S)NC | inactive |  |
| O=C(O)C(F)(OC(F)(F)C(F)(OC(F)(F)C(F)(F)C(F)(F)F)C(F)(F)F)C(F)(F)F (stereo not given) | inactive |  |
| CCC(=O)OCCc1ccccc1 | inactive |  |
| CC(C)(C)C(=O)CC(=O)C(F)(F)C(F)(F)C(F)(F)F | inactive |  |
| FC(F)(F)C(F)(F)C(F)(F)C(F)(F)CCI | inactive |  |
| CC(C)(C)c1ccc(OC2CCCCC2O)cc1 (stereo not given) |  | 26.1 µM (active) |
| CN(C)Cc1ccccc1O | inactive |  |
| O=S(=O)(OCCOC(F)(F)F)C(F)(F)F | inactive |  |
| FC(F)(F)C(F)(F)C(F)(F)C(F)(F)C(F)(F)C(F)(F)CC1CO1 (stereo not given) | inactive |  |
| C1COCCN1 | inactive |  |
| CC(C)=CCCC(C)CCOC(=O)C(C)C (stereo not given) | inactive |  |
| C=C(C)C(=O)OCC(F)(F)C(F)(F)C(F)(F)F | inactive |  |
| OCCCC(F)(F)C(F)(F)C(F)(F)F | inactive |  |
| O=C(C=Cc1ccccc1)OCC=Cc1ccccc1 | inactive |  |
| CS(C)(=O)=O | inactive |  |
| Nc1cc(Cl)c(N)c(Cl)c1 | inactive |  |
| O=C(O)C(F)(F)C(F)(F)C(F)(F)C(F)(F)C(F)(F)C(F)(F)C(F)(F)C(F)(F)C(F)(F)C(F)(F)C(F)(F)C(F)(F)C(F)(F)F | inactive |  |
| C(=C(c1ccccc1)c1ccccc1)c1ccccc1 | inactive |  |
